Reference: the supplement of paper PMC11732987, “Enantioselective OTUD7B fragment discovery through chemoproteomics screening and high-throughput optimisation” (Communications Chemistry, 2025)

Columns and labels:
Experiment in all cases: log2 ratio of Biotin-Ahx-Ub-VS probe labelling (fragment/DMSO); higher = less target engagement (more negative = stronger competition), active = hit call of the paper (q ≤ 0.05, log2 ratio ≤ -1)
Conditions in all cases: compound concentration: 200 uM; treatment time: 3 h
[1] = target: USP34 (UniProt Q70CQ2)
Sequence of USP34 (Q70CQ2 whole entry, the tested form may be a part): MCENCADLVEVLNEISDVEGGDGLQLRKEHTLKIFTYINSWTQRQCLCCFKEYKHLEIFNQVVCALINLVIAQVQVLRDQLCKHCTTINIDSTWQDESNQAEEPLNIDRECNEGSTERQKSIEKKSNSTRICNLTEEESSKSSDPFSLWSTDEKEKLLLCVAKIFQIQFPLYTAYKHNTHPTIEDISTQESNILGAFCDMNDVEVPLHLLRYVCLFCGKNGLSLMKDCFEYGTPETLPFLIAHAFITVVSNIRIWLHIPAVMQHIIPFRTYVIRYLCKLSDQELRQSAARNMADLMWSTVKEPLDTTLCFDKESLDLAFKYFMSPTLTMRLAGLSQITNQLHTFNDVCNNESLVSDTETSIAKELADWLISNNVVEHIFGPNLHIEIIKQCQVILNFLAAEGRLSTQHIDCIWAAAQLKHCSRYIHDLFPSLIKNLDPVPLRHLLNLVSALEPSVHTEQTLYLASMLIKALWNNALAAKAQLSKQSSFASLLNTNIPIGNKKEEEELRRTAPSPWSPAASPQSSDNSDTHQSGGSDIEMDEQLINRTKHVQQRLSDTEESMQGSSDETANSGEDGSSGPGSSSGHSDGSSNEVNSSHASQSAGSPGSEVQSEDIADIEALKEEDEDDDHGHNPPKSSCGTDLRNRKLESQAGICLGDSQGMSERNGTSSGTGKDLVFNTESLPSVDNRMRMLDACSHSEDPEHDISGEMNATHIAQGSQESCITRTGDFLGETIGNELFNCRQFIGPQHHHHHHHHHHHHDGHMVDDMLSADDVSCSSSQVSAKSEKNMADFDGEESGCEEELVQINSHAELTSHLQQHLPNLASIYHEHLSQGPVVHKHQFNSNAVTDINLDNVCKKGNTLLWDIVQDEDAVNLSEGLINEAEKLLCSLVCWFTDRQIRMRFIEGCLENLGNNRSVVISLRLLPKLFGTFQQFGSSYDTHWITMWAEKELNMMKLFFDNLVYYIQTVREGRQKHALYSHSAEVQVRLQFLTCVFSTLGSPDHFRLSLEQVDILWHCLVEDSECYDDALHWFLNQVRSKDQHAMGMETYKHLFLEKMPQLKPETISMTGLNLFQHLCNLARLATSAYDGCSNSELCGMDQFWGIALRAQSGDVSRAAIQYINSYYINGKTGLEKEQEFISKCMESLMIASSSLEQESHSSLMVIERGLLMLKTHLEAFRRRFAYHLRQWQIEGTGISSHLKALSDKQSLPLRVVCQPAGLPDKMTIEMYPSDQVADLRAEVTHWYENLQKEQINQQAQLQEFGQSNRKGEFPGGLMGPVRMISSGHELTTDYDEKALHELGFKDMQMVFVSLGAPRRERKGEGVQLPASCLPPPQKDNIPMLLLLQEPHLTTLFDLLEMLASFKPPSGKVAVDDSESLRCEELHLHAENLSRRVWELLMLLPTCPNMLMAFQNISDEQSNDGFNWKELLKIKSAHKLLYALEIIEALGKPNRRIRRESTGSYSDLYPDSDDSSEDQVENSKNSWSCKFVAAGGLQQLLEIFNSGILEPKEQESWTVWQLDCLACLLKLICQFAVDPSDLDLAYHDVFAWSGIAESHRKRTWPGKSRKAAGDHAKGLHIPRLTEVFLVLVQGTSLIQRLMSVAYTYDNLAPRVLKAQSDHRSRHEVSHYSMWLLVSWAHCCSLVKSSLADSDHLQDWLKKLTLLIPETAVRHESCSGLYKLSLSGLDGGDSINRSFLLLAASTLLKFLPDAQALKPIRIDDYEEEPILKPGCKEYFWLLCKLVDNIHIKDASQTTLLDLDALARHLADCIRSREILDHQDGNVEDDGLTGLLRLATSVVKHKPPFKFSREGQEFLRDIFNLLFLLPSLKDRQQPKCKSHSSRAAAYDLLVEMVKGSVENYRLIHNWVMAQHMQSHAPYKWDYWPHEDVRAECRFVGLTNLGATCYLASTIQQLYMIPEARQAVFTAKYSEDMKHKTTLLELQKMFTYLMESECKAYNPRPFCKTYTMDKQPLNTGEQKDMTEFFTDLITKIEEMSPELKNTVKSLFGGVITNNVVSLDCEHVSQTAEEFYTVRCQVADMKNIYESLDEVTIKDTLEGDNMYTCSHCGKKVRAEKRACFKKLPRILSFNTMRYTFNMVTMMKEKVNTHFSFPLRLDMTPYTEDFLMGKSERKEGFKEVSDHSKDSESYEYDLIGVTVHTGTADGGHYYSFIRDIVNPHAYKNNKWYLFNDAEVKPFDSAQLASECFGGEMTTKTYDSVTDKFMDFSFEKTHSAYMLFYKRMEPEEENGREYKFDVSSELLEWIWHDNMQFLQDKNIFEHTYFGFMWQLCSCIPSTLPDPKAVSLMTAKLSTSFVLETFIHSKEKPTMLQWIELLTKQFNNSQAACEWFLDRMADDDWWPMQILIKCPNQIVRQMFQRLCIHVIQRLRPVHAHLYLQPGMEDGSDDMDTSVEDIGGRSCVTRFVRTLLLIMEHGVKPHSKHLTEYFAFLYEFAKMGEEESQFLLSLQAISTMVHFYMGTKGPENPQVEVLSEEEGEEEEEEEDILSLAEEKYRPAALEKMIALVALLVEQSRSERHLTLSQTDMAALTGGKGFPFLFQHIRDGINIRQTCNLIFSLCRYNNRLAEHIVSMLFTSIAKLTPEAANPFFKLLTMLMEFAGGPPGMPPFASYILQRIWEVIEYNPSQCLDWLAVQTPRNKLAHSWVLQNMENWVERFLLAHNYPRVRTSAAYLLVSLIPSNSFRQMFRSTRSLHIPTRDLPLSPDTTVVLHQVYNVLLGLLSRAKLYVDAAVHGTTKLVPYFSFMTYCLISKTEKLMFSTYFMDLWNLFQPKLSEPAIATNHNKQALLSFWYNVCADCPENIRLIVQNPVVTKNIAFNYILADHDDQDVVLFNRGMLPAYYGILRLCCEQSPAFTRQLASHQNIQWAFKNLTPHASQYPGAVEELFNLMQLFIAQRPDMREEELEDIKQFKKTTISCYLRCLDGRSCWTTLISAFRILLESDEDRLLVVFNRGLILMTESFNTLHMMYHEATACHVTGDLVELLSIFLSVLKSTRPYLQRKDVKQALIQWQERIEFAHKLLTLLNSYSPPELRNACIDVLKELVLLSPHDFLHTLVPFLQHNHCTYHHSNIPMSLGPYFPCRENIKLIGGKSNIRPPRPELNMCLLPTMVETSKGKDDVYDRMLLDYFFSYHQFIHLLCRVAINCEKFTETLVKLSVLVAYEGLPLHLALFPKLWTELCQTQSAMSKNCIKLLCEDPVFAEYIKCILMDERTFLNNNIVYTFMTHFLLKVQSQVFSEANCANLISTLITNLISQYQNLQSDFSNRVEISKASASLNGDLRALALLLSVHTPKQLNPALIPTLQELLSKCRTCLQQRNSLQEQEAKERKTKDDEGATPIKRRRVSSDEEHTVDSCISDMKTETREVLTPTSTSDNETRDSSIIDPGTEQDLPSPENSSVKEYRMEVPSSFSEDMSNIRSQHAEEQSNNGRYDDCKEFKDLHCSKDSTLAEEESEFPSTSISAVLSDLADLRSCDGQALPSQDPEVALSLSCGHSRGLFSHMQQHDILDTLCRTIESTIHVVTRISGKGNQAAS
In short: (§1)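 Each value is an average log2 ratio of fragment to vehicle, tested by unpaired t-test. The underlying Spectronaut label-free quantities were global-median-normalised, and only proteins with ≥2 unique peptides were included. Triplicate HEK293T lysate samples (495 µg) were exposed to fragment at 200 µM or vehicle for 3 h, then to Biotin-Ahx-Ub-VS at 0.5 µM final for 1 h, before NeutrAvidin enrichment of labelled DUBs, LysC and trypsin digestion, and diaPASEF LC-MS/MS.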

[2] = target: T1, USP36 (UniProt Q9P275)
T1 sequence (whole entry): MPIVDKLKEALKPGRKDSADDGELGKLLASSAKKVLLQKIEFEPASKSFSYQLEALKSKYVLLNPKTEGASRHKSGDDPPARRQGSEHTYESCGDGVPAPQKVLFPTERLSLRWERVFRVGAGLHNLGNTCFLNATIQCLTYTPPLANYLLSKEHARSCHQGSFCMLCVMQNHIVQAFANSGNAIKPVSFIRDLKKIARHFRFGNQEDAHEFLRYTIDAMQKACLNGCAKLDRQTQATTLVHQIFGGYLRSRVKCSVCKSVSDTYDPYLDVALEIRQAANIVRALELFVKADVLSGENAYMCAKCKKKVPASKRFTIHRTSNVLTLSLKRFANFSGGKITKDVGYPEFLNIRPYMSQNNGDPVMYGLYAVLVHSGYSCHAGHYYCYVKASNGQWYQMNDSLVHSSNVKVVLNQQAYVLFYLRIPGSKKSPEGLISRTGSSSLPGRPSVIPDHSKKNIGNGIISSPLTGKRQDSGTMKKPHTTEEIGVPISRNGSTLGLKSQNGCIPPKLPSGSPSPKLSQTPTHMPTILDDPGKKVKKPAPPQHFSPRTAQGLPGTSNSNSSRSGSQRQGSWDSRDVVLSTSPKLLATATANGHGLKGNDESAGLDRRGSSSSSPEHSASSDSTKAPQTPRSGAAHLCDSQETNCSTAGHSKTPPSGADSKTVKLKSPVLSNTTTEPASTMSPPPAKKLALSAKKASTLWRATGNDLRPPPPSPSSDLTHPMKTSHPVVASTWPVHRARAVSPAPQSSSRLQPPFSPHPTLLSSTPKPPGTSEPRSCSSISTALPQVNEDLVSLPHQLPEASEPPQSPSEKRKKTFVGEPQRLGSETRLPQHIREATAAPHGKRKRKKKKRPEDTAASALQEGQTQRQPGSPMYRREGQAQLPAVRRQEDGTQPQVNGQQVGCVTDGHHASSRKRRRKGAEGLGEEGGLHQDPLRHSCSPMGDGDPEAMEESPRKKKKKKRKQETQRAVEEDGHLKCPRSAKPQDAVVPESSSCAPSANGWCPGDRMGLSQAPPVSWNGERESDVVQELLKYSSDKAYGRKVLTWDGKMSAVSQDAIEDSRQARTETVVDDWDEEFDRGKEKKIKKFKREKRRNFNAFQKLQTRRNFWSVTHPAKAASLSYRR
In short: as §1

[3] = target: T2, USP38 (UniProt Q8NB14)
T2 sequence (whole entry): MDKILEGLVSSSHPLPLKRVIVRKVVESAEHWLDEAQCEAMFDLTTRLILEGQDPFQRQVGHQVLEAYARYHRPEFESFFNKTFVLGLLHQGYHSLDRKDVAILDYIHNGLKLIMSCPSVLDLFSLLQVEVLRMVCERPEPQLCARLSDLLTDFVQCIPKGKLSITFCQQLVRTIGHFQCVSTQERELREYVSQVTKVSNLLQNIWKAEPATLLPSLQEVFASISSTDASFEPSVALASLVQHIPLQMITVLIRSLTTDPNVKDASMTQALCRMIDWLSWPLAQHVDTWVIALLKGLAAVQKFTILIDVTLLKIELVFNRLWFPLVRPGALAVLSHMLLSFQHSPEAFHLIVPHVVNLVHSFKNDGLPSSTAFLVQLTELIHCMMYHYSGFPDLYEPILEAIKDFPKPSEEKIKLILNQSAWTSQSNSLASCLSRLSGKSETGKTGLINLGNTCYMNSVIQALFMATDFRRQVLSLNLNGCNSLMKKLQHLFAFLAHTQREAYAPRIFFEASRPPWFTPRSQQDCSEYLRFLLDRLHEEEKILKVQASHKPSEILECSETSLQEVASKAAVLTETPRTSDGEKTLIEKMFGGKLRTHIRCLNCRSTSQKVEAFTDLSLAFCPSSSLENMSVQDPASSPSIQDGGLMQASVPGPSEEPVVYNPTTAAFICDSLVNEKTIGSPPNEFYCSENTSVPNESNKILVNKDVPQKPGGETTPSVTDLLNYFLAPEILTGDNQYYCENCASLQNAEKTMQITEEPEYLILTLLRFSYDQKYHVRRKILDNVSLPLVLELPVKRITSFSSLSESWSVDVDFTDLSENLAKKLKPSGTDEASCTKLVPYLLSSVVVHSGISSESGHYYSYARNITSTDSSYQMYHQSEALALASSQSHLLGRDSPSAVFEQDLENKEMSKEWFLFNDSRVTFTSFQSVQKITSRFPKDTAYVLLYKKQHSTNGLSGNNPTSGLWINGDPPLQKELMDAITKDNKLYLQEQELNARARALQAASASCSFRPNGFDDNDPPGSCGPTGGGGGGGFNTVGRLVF
In short: as §1

[4] = target: T3, USP39 (UniProt Q53GS9)
T3 sequence (whole entry): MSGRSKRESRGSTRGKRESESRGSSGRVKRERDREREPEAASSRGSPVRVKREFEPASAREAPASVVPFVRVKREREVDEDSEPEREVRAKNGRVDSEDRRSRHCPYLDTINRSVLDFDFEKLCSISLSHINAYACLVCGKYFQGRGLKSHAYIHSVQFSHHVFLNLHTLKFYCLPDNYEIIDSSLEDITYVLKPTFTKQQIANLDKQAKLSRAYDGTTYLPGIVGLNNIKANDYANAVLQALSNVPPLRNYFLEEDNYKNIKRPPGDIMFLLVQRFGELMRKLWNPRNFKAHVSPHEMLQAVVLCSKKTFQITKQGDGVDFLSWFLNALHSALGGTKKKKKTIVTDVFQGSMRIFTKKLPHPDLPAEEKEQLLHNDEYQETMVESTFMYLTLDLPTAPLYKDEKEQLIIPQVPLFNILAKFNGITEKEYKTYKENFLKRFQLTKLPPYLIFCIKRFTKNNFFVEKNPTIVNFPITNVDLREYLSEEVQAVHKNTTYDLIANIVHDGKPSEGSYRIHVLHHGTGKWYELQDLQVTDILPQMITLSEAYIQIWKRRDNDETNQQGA
In short: as §1

[5] = target: T4, USP4 (UniProt Q13107)
T4 sequence (whole entry): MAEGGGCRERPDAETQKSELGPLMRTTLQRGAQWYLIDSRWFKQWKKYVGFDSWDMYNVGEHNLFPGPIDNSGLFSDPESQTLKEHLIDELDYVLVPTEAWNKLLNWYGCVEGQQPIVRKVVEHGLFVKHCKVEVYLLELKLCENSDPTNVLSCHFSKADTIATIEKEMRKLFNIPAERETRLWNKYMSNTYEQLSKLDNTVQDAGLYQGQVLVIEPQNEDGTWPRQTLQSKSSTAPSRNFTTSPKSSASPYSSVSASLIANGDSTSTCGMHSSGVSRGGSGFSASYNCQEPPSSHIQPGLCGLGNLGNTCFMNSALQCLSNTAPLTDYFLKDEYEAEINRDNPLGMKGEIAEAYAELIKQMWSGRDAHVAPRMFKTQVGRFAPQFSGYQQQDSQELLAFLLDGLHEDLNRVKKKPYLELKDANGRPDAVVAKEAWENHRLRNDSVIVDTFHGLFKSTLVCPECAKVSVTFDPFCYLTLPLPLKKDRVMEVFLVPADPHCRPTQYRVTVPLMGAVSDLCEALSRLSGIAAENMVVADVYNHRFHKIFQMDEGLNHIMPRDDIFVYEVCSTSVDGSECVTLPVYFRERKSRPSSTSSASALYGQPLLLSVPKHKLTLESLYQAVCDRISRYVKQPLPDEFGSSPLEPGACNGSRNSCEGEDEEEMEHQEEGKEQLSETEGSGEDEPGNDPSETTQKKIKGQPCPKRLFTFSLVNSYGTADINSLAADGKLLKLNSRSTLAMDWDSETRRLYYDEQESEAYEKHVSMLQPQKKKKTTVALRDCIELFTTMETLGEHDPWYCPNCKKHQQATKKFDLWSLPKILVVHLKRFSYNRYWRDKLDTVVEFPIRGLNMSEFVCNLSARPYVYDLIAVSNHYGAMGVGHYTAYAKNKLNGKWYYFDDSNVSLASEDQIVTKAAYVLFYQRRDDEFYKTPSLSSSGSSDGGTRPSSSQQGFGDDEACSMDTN
In short: as §1

Measured: log2 ratio of Biotin-Ahx-Ub-VS probe labelling

CS(=O)(=O)c1ccc(CNC(=O)CCl)cc1
inactive: [1] -0.0991 | [2] -0.225 | [3] -0.0436 | [4] 0.204 | [5] -0.0105
